Abeta rescue – compounds reversing amyloid beta toxicity in yeast | yeast expressing A-beta42, growth rescue, OD600, 48 h; response scale: 0% DMSO, 100% iron-clioquinol control | Potency, µM (top dose mostly 46.1 µM), usual class: activators | 410,000 tested, 0.063% active | AID 1347071; note: nearly all actives have a fitted effect of over 55% in size
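Yeast growth medium received pinned compounds, then yeast cells expressing toxic A-beta were added; plates incubated at 30 C for 48 hr. Growth read as absorbance at 600 nm, normalized to DMSO and equimolar FeCl3 plus clioquinol controls.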
TDP43 rescue – rescues yeast growth from TDP-43 toxicity; TDP-43 expressing yeast growth rescue, BacTiter-Glo, 24 h; Potency, µM (titrated, usually from 46.1 µM), without a hit: at the highest dose growth rescue (activation), hits mostly activators; 410,000 tested, 1.8% active; note: % of control where 0% means no effect; nearly all actives have a fitted effect of over 50% in size
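Growth rescue of TDP-43-toxic yeast measured as ATP luminescence (BacTiter-Glo). Cells grown to mid-log in raffinose, induced in galactose at OD600=0.02, exposed to compound 24 hr at 30 deg C.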
FUS yeast rescue – FUS proteinopathy suppression in yeast; S. cerevisiae FUS-expressing, growth rescue, OD600, 24 h; Potency, µM (titrated, usually from 76.6 µM), actives largely listed as activators; 390,000 tested, 0.24% active;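 note: plate controls were DMSO vehicle for no effect and reference control for full effect; nearly all actives have a fitted effect of over 55% in size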
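Yeast FUS proteinopathy model; galactose-induced FUS (2%), starting OD 0.005. Cpds in dilution series, 24hr, 30C, 99% humidity. Abs 600 nm growth. Pos ctrl CP55940 (top 92uM final); neg ctrl DMSO.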
Mito fusion act – inhibitors of mitochondrial division or activators of mitochondrial fusion | Potency, µM (series often up to 46.1 µM), inactives show top-dose growth rescue (activation), actives largely listed as activators | 320,000 tested, 0.23% active | AID 485298 | S. cerevisiae fusion-defective mutant growth rescue, CellTiterGlo 48 h; note: % of control where 0% means no effect; nearly all actives have a fitted effect of over 45% in size
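Read-out: ATP-based luminescence (CellTiterGlo, 10 min ambient) reporting growth of fusion-defective ts yeast after 48 hours at 37C on glycerol/ethanol YPEG medium in the presence of compound.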
aSyn yeast inh – alpha-synuclein toxicity inhibition in yeast. 370,000 tested, 0.14% active. Yeast expressing alpha-synuclein, growth rescue, BacTiter-Glo, 24 h. Potency, µM (top dose mostly 46.1 µM), inactives show top-dose growth rescue (activation), usual class: activators; note: % of control where 0% means no effect; nearly all actives have a fitted effect of over 65% in size
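Readout is rescue of growth in alpha-synuclein-expressing yeast, so inhibitors of toxicity appear as activators. Growth after 24 hr at 30 deg C in galactose medium is quantified by luminescence.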
The depositor's hits bear a star; i = inactive; ? = inconclusive; . = no result shown; ! = repeats disagree; [ ] = another dose, or the depositor's remark. Sampled rows, rich in hits. Any-hit rate of the full collection: about 2.2%. Calls come from the whole dose curve; as a rule, active = well fitted curve in the direction sought with a large enough effect; inconclusive = small, poorly fitted or top-dose-only effect, or another doubt; inactive = no such curve, though single readings can be large; an effect the other way counts as inactive or inconclusive. Potency is the fitted concentration of half-maximal effect.

SMILES	Abeta rescue	TDP43 rescue	FUS yeast rescue	Mito fusion act	aSyn yeast inh
N#CCSc1nc2c(cc1C#N)CCCCCC2	i	15.8µM*	i	11.5%	14.4%
CCC(=O)OCc1cnc(C)c2oc(=O)c(C(=O)Nc3ccc(CC)cc3)cc12	i	-9.5%	i	.	.
COc1ccc(-c2csc(Nc3ccccn3)n2)cc1OC	i	12.6µM*	i	-4.0%	-2.7%
O=C(Nc1ccc(N2CCOCC2)cc1Cl)C1CCN(C(=O)OCc2ccccc2)CC1	10µM*	0.0%	i	-4.3%	-0.2%
CNc1oc(-c2ccc(F)cc2)nc1S(=O)(=O)c1ccccc1	i	-16.0%	i	-0.3%	-3.1%
O=C(c1ccco1)N1CCN(c2ncnc3scc(-c4ccc(Cl)cc4)c23)CC1	i	25.1µM*	i	.	3.7%
CCC(C)NC(=O)C1CCN(C(=O)c2cc3sccc3n2Cc2ccc(Cl)cc2)CC1 (stereo not drawn)	i	5.0%	i	.	.
Cc1ccc(NC(=O)CN2C(=O)CSc3ccc(S(=O)(=O)N(C)C)cc32)cc1C	i	15.3%	i	.	.
COc1ccc(C2=Nc3ccccc3N(C(=O)c3ccc4c(c3)OCO4)C2C(=O)NCc2ccccc2)cc1 (stereo not drawn)	i	?	?	.	7.1%
COc1cccc(C(O)c2nc(/C=C/c3ccccc3)cs2)c1 (stereo not drawn)	i	22.4µM*	i	.	?
CCOc1ccccc1NC(=O)Nc1cc(C(=O)NCc2ccc(C)cc2)ccc1N1CCCC1	i	16.1%	i	.	.
O=C1c2cc3c(cc2CCC1c1ccc2c(c1)OCO2)OCO3 (stereo not drawn)	i	15.8µM*	i	.	-4.4%
Cc1cc(C)c2nc(NNC(=O)c3ccc(S(=O)(=O)N4CC(C)CC(C)C4)cc3)sc2c1 (stereo not drawn)	i	5.01µM*	i	-4.8%	0.5%
COc1ccc(N2CCN(C(=O)CSc3c4c(nc5ccc(Cl)cc35)CCCC4)CC2)cc1	i	31.6µM*	?	.	.
O=C(CCCC(=O)OCC(Cl)=C(Cl)Cl)Nc1ccc(F)cc1	i	15.8µM*	i	5.3%	10.4%
Brc1ccc(-c2nnc(-c3cccnc3)o2)cc1	i	10µM*	i	.	3.1%
CN(C)c1cc(F)c(C=O)cc1F	.	.	.	.	-0.2%
CCOc1cc2c(c3c1C(c1ccccc1)N(S(=O)(=O)c1ccc(C)cc1)C3)C(=O)C=CC2=O (stereo not drawn)	i	12.6µM*	i	.	-2.9%
Cc1ccc(C)c(NC(=O)CCc2nc3cccnc3n2Cc2cccs2)c1	i	19.5%	i	.	.
Cc1ccc(S(=O)(=O)N(C)C[C@@H]2Oc3ncc(C#CCC(C)C)cc3C(=O)N([C@H](C)CO)C[C@H]2C)cc1	i	25.1µM*	28.2µM*	.	5.8%
CCOC(=O)c1ccc(C(=O)OCC)c(NC(=S)Nc2ccc([N+](=O)[O-])cc2OC)c1	i	17.8µM*	i	?	-16.2%
Cc1ccccc1-c1cc2nc(NCc3ccccc3)n(C)c(=O)c2s1	i	?	28.2µM*	.	?
Cc1csc(NC(=O)c2ccc(C)c([N+](=O)[O-])c2)n1	i	20µM*	.	-3.0%	-10.2%
Cc1onc(C(=O)NN)c1-c1csc(COc2ccc(Cl)cc2)n1	i	11.2µM*	i	-5.4%	10.7%
Cc1cc2c(n1-c1ccc(C(=O)NCC(C)c3ccccc3)cc1)CCCC2 (stereo not drawn)	i	16.0%	i	.	.
Cc1ccc(Cn2c(C)c(CNCc3ccccc3F)c(C(=O)O)c2C)cc1	i	-24.2%	i	.	.
O=C1C=C(c2cccc(Cl)c2)C[C@@H](c2ccc(Cl)cc2)C1	i	0.0%	?	?	3.0%
NC(=S)N/N=C/c1cccc(/C=N/NC(N)=S)c1	i	-8.2%	i	1.8%	-5.9%
COc1ccc(-c2nnc(-c3ccc(N)cc3)o2)cc1	i	10µM*	i	1.2%	5.0%

High-throughput results from PubChem BioAssay.
